“And” between values parts separate entries of the source, which are not always exact repeats. Identical values can stand only once. The source made the active and inactive calls.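 Rule for the calls: active = mean z-score across replicates of 1.96 or higher in either the MELAS or the Rieske mutant cell line; inactive = the rest.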
Assay: survival rescue of mitochondrial mutant cells in low glucose, primary screen, MELAS cybrids, Rieske KO mouse fibroblasts, CellTiter-Glo (AID 1508586);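 note: test concentration not given here; z relative to plate mean and SD of compound and empty wells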
Conditions: MELAS cybrid survival, CellTiter-Glo 48 h, stronger effect = higher value

Row | SMILES | z-score
1 | CC(=O)N(CC(C)C(=O)O)c1c(I)cc(I)c(N)c1I (stereo not given) | 0.846 (inactive)
2 | Cc1cc(C(=O)NNCc2ccccc2)no1 | 0.697 (inactive)
3 | COc1ccccc1S(=O)(=O)Nc1ccc2c(c1)CN(C)C(=O)N2 | 0.202 (inactive)
4 | Cc1cc(C#N)cc(C)c1Oc1nc(Nc2ccc(C#N)cc2)nc(N)c1Br | 0.252 (inactive)
5 | Nc1ncn(C2OC(CO)C(O)C2O)c(=O)n1 (stereo not given) | -0.256 (inactive)
6 | O=C1OC(CN2CCOCC2)CN1N=Cc1ccc([N+](=O)[O-])o1 (stereo not given) | -0.512 (inactive)
7 | CCC(=O)OCC(=O)C1(OC(=O)CC)[C@H](C)C[C@H]2[C@H]3[C@H]([C@@H](O)C[C@@]21C)[C@@]1(C)C=CC(=O)C=C1C[C@H]3Cl (stereo not given in full) | 0.535 (inactive)
8 | Cc1cc(C)c(Nc2ccnc(Nc3ccc(C#N)cc3)n2)c(C)c1 | 0.0317 (inactive)
9 | CC(C)(C)C(=O)OCOC(=O)[C@@H]1N2C(=O)[C@@H](N=CN3CCCCCC3)[C@H]2SC1(C)C | 0.579 (inactive)
10 | CNC(=O)c1c(I)c(C(=O)NCC(=O)Nc2c(I)c(C(=O)O)c(I)c(C(=O)NCCO)c2I)c(I)c(N(C)C(C)=O)c1I | -0.247 (inactive)
11 | CNc1ncnc2c1ncn2[C@@H]1O[C@H](CO)[C@@H](O)[C@H]1O | 0.118 (inactive)
12 | Nc1nc(=S)c2ncn([C@@H]3O[C@H](CO)[C@@H](O)[C@H]3O)c2[nH]1 | 3.35 (active)
13 | COc1ccc(CC(N)C(=O)NC2C(CO)OC(n3cnc4c(N(C)C)ncnc43)C2O)cc1 (stereo not given) | -0.998 (inactive)
14 | O=c1ccn(C2OC(CO)C(O)C2O)c(=O)[nH]1 (stereo not given) | -0.15 (inactive)
15 | O=C1NCCN1c1ncc([N+](=O)[O-])s1 | 0.58 (inactive)
16 | CC=C1NC(=O)C2CSSCCC=CC(CC(=O)NC(C(C)C)C(=O)N2)OC(=O)C(C(C)C)NC1=O (stereo not given) | 0.102 (inactive)
17 | CCC(=O)[C@@]1(C)[C@H](C)C[C@H]2[C@@H]3CCC4=CC(=O)C=C[C@]4(C)[C@H]3[C@@H](O)C[C@@]21C | -0.53 (inactive)
18 | CN(C)CC(=O)Nc1ccc2[nH]c(=O)c3ccccc3c2c1 | -0.15 (inactive) and -0.352 (inactive)
19 | CC1OC(n2cc(F)c(=O)[nH]c2=O)C(O)C1O (stereo not given) | -0.306 (inactive)
20 | CC1(C)S[C@@H]2[C@H](NC(=O)COc3ccccc3)C(=O)N2C1C(=O)O (stereo not given in full) (tested in a mixture with another compound) | -0.168 (inactive)

Row | SMILES | z-score
21 | Nc1ccn(C2OC(CO)C(O)C2(F)F)c(=O)n1 (stereo not given) | 2.35 (active)
22 | CC[N+](CC)(CC)CCC(O)(c1ccccc1)C1CCCCC1 (stereo not given) | -0.675 (inactive)
23 | CNCCC=C1c2ccccc2C=Cc2ccccc21 | 0.194 (inactive)
24 | Cc1cn(C2CC(N=[N+]=[N-])C(CO)O2)c(=O)[nH]c1=O (stereo not given) | -0.326 (inactive)
25 | CC(C=CC(=O)NO)=CC(C)C(=O)c1ccc(N(C)C)cc1 (stereo not given) | -0.131 (inactive)
26 | NC(=S)NN=Cc1ncccc1N | 1.28
27 | c1ccc(CNc2ncnc3nc[nH]c23)cc1 | 2.23 (active)
28 | O=C(O)C(O)C(O)C(O)C(O)C(=O)O (stereo not given) (tested in a mixture with another compound) | -1.4 (inactive)
29 | O=C1OC(C(O)CO)C(O)=C1O (stereo not given) | 0.0982 (inactive)
30 | CC(C)(C#N)c1ccc(N2C(=O)OCc3cnc4ccc(-c5cnc6ccccc6c5)cc4c32)cc1 | 3.99 (active)
31 | CC1CN(c2c(F)c(N)c3c(=O)c(C(=O)O)cn(C4CC4)c3c2F)CC(C)N1 (stereo not given) | -0.385 (inactive)
32 | CCCCN(Cc1ccc(C(=O)NO)cc1)C(=O)Nc1ccccc1 | -0.565 (inactive)
33 | C[C@@H]1C[C@H]2[C@@H]3C[C@H](F)C4=CC(=O)C=C[C@]4(C)[C@@]3(Cl)[C@@H](O)C[C@]2(C)[C@H]1C(=O)COC(=O)C(C)(C)C | -0.991 (inactive)
34 | O=c1[nH]cnc2c1ncn2C1OC(CO)C(O)C1O (stereo not given) | -0.214 (inactive)
35 | Cc1cc(C=CC#N)cc(C)c1Nc1ccnc(Nc2ccc(C#N)cc2)n1 | -0.58 (inactive)
36 | CCCC1C(=O)N2C(N(C)C)=Nc3ccc(C)cc3N2C1=O (stereo not given) | 0.00688 (inactive)
37 | CCCCC[C@H](O)/C=C/[C@@H]1[C@@H](C/C=C\CCCC(=O)O)[C@@H](O)C[C@H]1O (tested in a mixture with another compound) | -0.0339 (inactive)
38 | CC(Oc1cc(-c2cnn(C3CCNCC3)c2)cnc1N)c1c(Cl)ccc(F)c1Cl (stereo not given) | -0.618 (inactive) and 0.388 (inactive)
39 | O=C(O)c1cc2cccc([N+](=O)[O-])c2[nH]1 | -0.36 (inactive)
40 | O=c1[nH]c(=O)n(C2CC(O)C(CO)O2)cc1I (stereo not given) | -0.224 (inactive)

Same assay, conditions: Rieske KO mouse fibroblast survival, CellTiter-Glo 72 h

Row | SMILES | z-score
41 | CC(=O)N(CC(C)C(=O)O)c1c(I)cc(I)c(N)c1I (stereo not given) | 0.109
42 | Cc1cc(C(=O)NNCc2ccccc2)no1 | 0.109
43 | COc1ccccc1S(=O)(=O)Nc1ccc2c(c1)CN(C)C(=O)N2 | -0.445
44 | Cc1cc(C#N)cc(C)c1Oc1nc(Nc2ccc(C#N)cc2)nc(N)c1Br | -0.21
45 | Nc1ncn(C2OC(CO)C(O)C2O)c(=O)n1 (stereo not given) | 0.025
46 | O=C1OC(CN2CCOCC2)CN1N=Cc1ccc([N+](=O)[O-])o1 (stereo not given) | -0.452
47 | CCC(=O)OCC(=O)C1(OC(=O)CC)[C@H](C)C[C@H]2[C@H]3[C@H]([C@@H](O)C[C@@]21C)[C@@]1(C)C=CC(=O)C=C1C[C@H]3Cl (stereo not given in full) | 0.903
48 | Cc1cc(C)c(Nc2ccnc(Nc3ccc(C#N)cc3)n2)c(C)c1 | 0.105
49 | CC(C)(C)C(=O)OCOC(=O)[C@@H]1N2C(=O)[C@@H](N=CN3CCCCCC3)[C@H]2SC1(C)C | -0.414
50 | CNC(=O)c1c(I)c(C(=O)NCC(=O)Nc2c(I)c(C(=O)O)c(I)c(C(=O)NCCO)c2I)c(I)c(N(C)C(C)=O)c1I | 0.501
51 | CNc1ncnc2c1ncn2[C@@H]1O[C@H](CO)[C@@H](O)[C@H]1O | -0.237
52 | Nc1nc(=S)c2ncn([C@@H]3O[C@H](CO)[C@@H](O)[C@H]3O)c2[nH]1 | -0.524
53 | COc1ccc(CC(N)C(=O)NC2C(CO)OC(n3cnc4c(N(C)C)ncnc43)C2O)cc1 (stereo not given) | -2.06
54 | O=c1ccn(C2OC(CO)C(O)C2O)c(=O)[nH]1 (stereo not given) | 0.496
55 | O=C1NCCN1c1ncc([N+](=O)[O-])s1 | -0.169
56 | CC=C1NC(=O)C2CSSCCC=CC(CC(=O)NC(C(C)C)C(=O)N2)OC(=O)C(C(C)C)NC1=O (stereo not given) | -3.68
57 | CCC(=O)[C@@]1(C)[C@H](C)C[C@H]2[C@@H]3CCC4=CC(=O)C=C[C@]4(C)[C@H]3[C@@H](O)C[C@@]21C | 0.51
58 | CN(C)CC(=O)Nc1ccc2[nH]c(=O)c3ccccc3c2c1 | -0.197 and 0.819
59 | CC1OC(n2cc(F)c(=O)[nH]c2=O)C(O)C1O (stereo not given) | 0.652
60 | CC1(C)S[C@@H]2[C@H](NC(=O)COc3ccccc3)C(=O)N2C1C(=O)O (stereo not given in full) (tested in a mixture with another compound) | -0.00269

Row | SMILES | z-score
61 | Nc1ccn(C2OC(CO)C(O)C2(F)F)c(=O)n1 (stereo not given) | -0.225
62 | CC[N+](CC)(CC)CCC(O)(c1ccccc1)C1CCCCC1 (stereo not given) | -0.626
63 | CNCCC=C1c2ccccc2C=Cc2ccccc21 | 0.365
64 | Cc1cn(C2CC(N=[N+]=[N-])C(CO)O2)c(=O)[nH]c1=O (stereo not given) | -0.454
65 | CC(C=CC(=O)NO)=CC(C)C(=O)c1ccc(N(C)C)cc1 (stereo not given) | -2.46
66 | NC(=S)NN=Cc1ncccc1N | 3.3
67 | c1ccc(CNc2ncnc3nc[nH]c23)cc1 | 0.15
68 | O=C(O)C(O)C(O)C(O)C(O)C(=O)O (stereo not given) (tested in a mixture with another compound) | -0.918
69 | O=C1OC(C(O)CO)C(O)=C1O (stereo not given) | -0.298
70 | CC(C)(C#N)c1ccc(N2C(=O)OCc3cnc4ccc(-c5cnc6ccccc6c5)cc4c32)cc1 | 2.98
71 | CC1CN(c2c(F)c(N)c3c(=O)c(C(=O)O)cn(C4CC4)c3c2F)CC(C)N1 (stereo not given) | 0.474
72 | CCCCN(Cc1ccc(C(=O)NO)cc1)C(=O)Nc1ccccc1 | 1.2
73 | C[C@@H]1C[C@H]2[C@@H]3C[C@H](F)C4=CC(=O)C=C[C@]4(C)[C@@]3(Cl)[C@@H](O)C[C@]2(C)[C@H]1C(=O)COC(=O)C(C)(C)C | -0.15
74 | O=c1[nH]cnc2c1ncn2C1OC(CO)C(O)C1O (stereo not given) | -0.0718
75 | Cc1cc(C=CC#N)cc(C)c1Nc1ccnc(Nc2ccc(C#N)cc2)n1 | 1.5
76 | CCCC1C(=O)N2C(N(C)C)=Nc3ccc(C)cc3N2C1=O (stereo not given) | -0.91
77 | CCCCC[C@H](O)/C=C/[C@@H]1[C@@H](C/C=C\CCCC(=O)O)[C@@H](O)C[C@H]1O (tested in a mixture with another compound) | -1.21
78 | CC(Oc1cc(-c2cnn(C3CCNCC3)c2)cnc1N)c1c(Cl)ccc(F)c1Cl (stereo not given) | -0.613 and -1.18
79 | O=C(O)c1cc2cccc([N+](=O)[O-])c2[nH]1 | 0.315
80 | O=c1[nH]c(=O)n(C2CC(O)C(CO)O2)cc1I (stereo not given) | -0.483
